A selection: hits, their analogues and other compounds. The true share with any hit is near 12%.
Shiga inhibitor – A qHTS for Small Molecule Inhibitors of Shiga Toxin; Vero cells, Shiga toxin protein synthesis inhibition reporter; inhibition, % at 38.7 µM; actives 9.2% (n = 290,000); AID 2315, 2010; in the data active = inhibition mostly above about 28%, no sharp cut-off; inactive = mostly below about 43%; also: 0% is about no effect
SARS PLP yeast – qHTS of Yeast-based Assay for SARS-CoV PLP. S. cerevisiae expressing SARS-CoV PLpro, growth rescue. Potency, µM (titrated, usually from 32.9 µM), for inactives: at the highest dose activity, positive = growth rescue, actives largely listed as activators. actives 0.19% (n = 330,000). AID 485353, 2010; also: potency is read from the fitted curve at half-maximal effect; 0% is about no effect; nearly all actives have a fitted effect of over 55% in size
CHX counter – Cycloheximide Counterscreen for Small Molecule Inhibitors of Shiga Toxin. cell reporter, cycloheximide protein synthesis inhibition counterscreen. max response, %. actives 12% (n = 300,000). AID 2314, 2010; in the data active = max response mostly above about 13%, no sharp cut-off; inactive = mostly below about 14%; also: read at 38.3 µM for the half of the compounds with a filed dose; 0% is about no effect
NS1 inh – qHTS Assay for Inhibitors of Influenza NS1 Protein Function | Potency, µM (series often up to 46.1 µM), for inactives: at the highest dose activity, positive = more growth | actives 0.4% (n = 270,000); also: potency is read from the fitted curve at half-maximal effect; actives are rising curves; nearly all actives have a fitted effect of over 50% in size
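S. cerevisiae expressing influenza A NS1, grown in glucose, washed, then diluted 1:100 into pH 6.0 -URA galactose medium with 23 nl compound. Growth recovery read as OD600; NS1-free strain serves as control.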
* marks the source's active call; other numbers are inactive results; ? = inconclusive; nt = no result shown; + = active, no number; [ ] = dose if it differs, or a comment. Unless noted, calls follow the shape of the full dose curve.

SMILES	Shiga inhibitor	SARS PLP yeast	CHX counter	NS1 inh
COc1ccc2c(c1)CC/C(=C\C=C\c1ccccc1)C2=O	44*	3%	25*	-27%
Cc1ccc(C(=O)Nc2cccc(C(=O)N3CCN(C)CC3)c2)cc1	71*	10%	30*	-11%
Cc1onc(-c2ccccc2Cl)c1C(=O)O/N=C(\N)c1ccc([N+](=O)[O-])o1	7	-7%	1	-8%
Cc1noc(C)c1C(=O)NCCc1c(C)[nH]c2ccccc12	26	-3%	-1	5%
CC(=O)c1ccc(NC(=O)CCc2ccc(C)o2)cc1	16	-4%	13*	7%
O=C(O)c1cccc(N/N=C/c2cccc3ccccc23)c1	165*	1%	74*	7%
COc1ccc(C2=NOC(C(=O)NCc3cccs3)C2)cc1OC (stereo not drawn)	-10	2%	-1	-4%
Cc1ccn2c(NC3CCCC3)c(-c3cccs3)nc2c1	28*	-3%	23*	nt
CC1=NN(c2nc(-c3ccc(C)cc3)cs2)C(=O)C1N=Nc1ccccc1O (stereo not drawn)	50*	-1%	43*	4%
CN(CC(=O)N1CCN(c2ccccn2)CC1)S(=O)(=O)c1ccccc1	50*	10%	43*	7%
COc1cccc(NC(=O)CN(C)C(=O)c2cc(-c3cccc(Br)c3)nc3ccccc23)c1	nt	-16%	nt	nt
Cc1cc(C)c(NC(=O)CS(=O)CC(=O)Nc2ccc(F)cc2F)c(C)c1 (stereo not drawn)	-5	-1%	10	-1%
O=C(COC(=O)c1cc2ccccc2oc1=O)Nc1cccc(Br)c1	nt	1%	nt	nt
O=C(NCCc1ccccn1)/C(=C/c1ccco1)NC(=O)c1ccccc1	49*	-2%	33*	7%
COC(=O)C1=C(CS(=O)(=O)c2ccc(OC)c(OC)c2)NC(=O)NC1c1ccc(O)c(OC)c1 (stereo not drawn)	-2	?	-2	-9%
Oc1ccccc1-c1nnc(COc2ccccc2)o1	40	-7%	27*	-12%
NS(=O)(=O)c1ccc(CNC(=O)C2CCCN2C(=O)c2cccs2)cc1 (stereo not drawn)	nt	1%	nt	nt
CCOC(=O)c1sc(N)c(C(=O)Nc2ccccc2)c1C	46*	0%	27*	-3%
CC(C)(C)C(=O)Nc1ccc(C(=O)NNC(=O)c2ccccc2)cc1	78*	-9%	31*	nt
COc1cccc(Oc2ccc(C(F)(F)F)cc2N)c1	87*	7%	29*	5%
CCN(CC)c1ccc(/C=N/n2nnnc2N)c(O)c1	33	-9%	14*	-2%
CCCS(=O)(=O)c1ccc(COC(=O)c2cccc(NC(=O)C(C)C)c2)cc1	-24	0%	8	-2%
COc1ccc(-c2cn3c(C)c(C(=O)Nc4ccncc4)sc3n2)cc1	45	1%	30	12%
Cc1cccc2c1OCC/C2=N\NC(=O)COc1ccccc1Cl	63*	7%	21*	2%
N#CCC(=O)Nc1ccc(C(=O)N2CCN(S(=O)(=O)c3ccc4ccccc4c3)CC2)cc1	-5	0%	-1	23%
SMILES	Shiga inhibitor	SARS PLP yeast	CHX counter	NS1 inh
CCSc1nnc(NC(=O)[C@@H](NC(=O)c2cc(OC)cc(OC)c2)C(C)C)s1	30	1%	5	0%
CN1C2CCC1C(COC(=O)c1ccccc1)C(O)C2 (stereo not drawn)	5	-1%	-3	3%
C=Cc1cc(F)c(S(=O)(=O)N2CCN(S(=O)(=O)c3ccc4c(c3)OCCO4)CC2)cc1F	-13	nt	-10	nt
CC(C)(C)C(=O)Nc1ccc(C(=O)Nc2cc(NC(=O)c3ccc(NC(=O)C(C)(C)C)cc3)cc(C(=O)O)c2)cc1	10	1%	19*	?
O=C(Nc1sc2c(c1C(=O)NCc1ccco1)CCCC2)c1ccc2c(c1)OCO2	89*	-6%	44*	16%
CC1CCN(c2ccccc2NC(=O)c2ccc([N+](=O)[O-])o2)CC1	-10	-3%	-4	3%
Nc1ccc2nc(-c3cc(Cl)c(N)c(Cl)c3)[nH]c2c1	64*	-5%	36*	?
O=C(CCc1nnc(CCCc2ccccc2)o1)NCC(F)(F)F	39*	0%	36*	-2%
O=C(COc1ccc(CO)cc1)Nc1ccc(F)cc1	26	0%	16*	-5%[9.22 µM]
CCCOc1ccc(/C=N/n2nnnc2N)cc1OC	10	-3%	9	19%
COC(=O)c1cc2c(ccn2-c2ccc(F)cc2)n1Cc1ccc(OC)cc1	54*	-15%	47*	8%
Cc1ccc(N=c2c([N+](=O)[O-])nn(-c3ccccc3)n2O)c(C)c1	98*	-5%	32*	-47%
CCOc1ccc(N/C=C/C(=O)c2ccc(C)cc2)c([N+](=O)[O-])c1	64*	-1%	42*	5%
Cc1nc2cc(S(=O)(=O)N(C)C)ccc2n1-c1ccccc1	14	2%	-1	-65%
COC(=O)c1ccc(-c2nc3cc(Cl)c(N)cc3s2)cc1	106*	4%	48*	4%
O=S(=O)(c1c(F)cccc1F)N1CCN(C(=S)NCc2ccc3c(c2)OCO3)CC1	9	-2%	-2	11%
Cc1ccc(S(=O)(=O)NCCC(=O)NCC(c2cccs2)N(C)C)cc1C (stereo not drawn)	nt	1%	nt	nt
COc1cc(OC)c(OC)cc1CNCc1ccco1	26	-2%	-3	-1%
COc1ccc(-c2cc(C(=O)OCC(=O)N3CCCCC3)c3ccccc3n2)cc1OC	nt	4%	nt	nt
O=C(NCc1ccccc1)c1noc2c1CCCC2	34	-9%	44*	-6%
O=C(NCCCN1CCCC1=O)c1ccc(NS(=O)(=O)c2ccccc2)cc1	nt	0%	nt	nt
CC1Cc2ccccc2N1C(=O)COC(=O)c1c2c(nc3ccccc13)CCCCC2 (stereo not drawn)	-6	-33%	14*	-3%
COc1ccccc1N1CCN(C2CCCN(C(=O)CC(F)(F)F)C2)CC1 (stereo not drawn)	-5	?	0	-7%
CCn1cnc2cc(NC(=O)c3ccco3)ccc21	20	?	30*	7%
Cc1cc(C)c(Cn2ncn(-c3ccc(Br)cc3)c2=O)c(C)c1	-10	-1%	3	3%
SMILES	Shiga inhibitor	SARS PLP yeast	CHX counter	NS1 inh
CC(=O)c1ccc(NC(=O)CCOc2cc(C)ccc2C)cc1	115*	-4%	41*	-30%
Cc1ccc([C@@H]2[C@@H]3C(=O)N(C)C(=O)[C@@H]3[C@]3(Cc4ccccc4)C(=O)N(Cc4ccccc4)CC(=O)N23)o1	-1	-8%	-4	-18%
CC(C)(C)c1ccc(CN2CCN([C@H](c3ccccc3)c3ccc(Cl)cc3)CC2)cc1	nt	nt	nt	-10%
COc1ccccc1N=Nc1[nH]c2ccc(C)cc2c1O	32*	3%	22*	13%
Cc1ccc(-n2nnnc2-c2nc3ccccc3s2)cc1	51*	-5%	15*	20%
Cc1ccccc1NC(=O)/C(C#N)=C/c1ccc[nH]1	26	23%	30*	-3%
CC(=O)Nc1sc2c(c1C#N)CCC2	-1	0%	11	nt
Cc1ccc(-c2cc(C(=O)N(C)Cc3cnn(C)c3C)c3cc(Br)ccc3n2)cc1	-4	-25%	2	-9%
COc1ccc(C(=O)N/N=C/c2c[nH]c3ccccc23)cc1	69*	2%	31*	2%
Cc1onc(-c2c(F)cccc2Cl)c1C(=O)ONC(=O)c1ccco1	-7	-3%	-3	-2%

Screening results deposited in PubChem BioAssay by National Center for Advancing Translational Sciences (NCATS).
